# Bioassay records deposited in PubChem by National Center for Advancing Translational Sciences (NCATS).
# An excerpt weighted towards active compounds, which were near 19% of everything screened.
# LASV entry inh: blocks Lassa virus binding to or entry into cells. Lassa virus pseudotype entry inhibition, cell reporter. Potency, µM (series often up to 37.9 µM), for the others: at the top dose activity change, negative = inhibition, usual class: inhibitors. 300,000 compounds, 1.2% hits. AID 540256; calls by dose curve; tested in HEK293 cells; note: potency is the fitted concentration of half-maximal effect; % is set by controls: 0 for no effect and ±100 for the full control effect; nearly all actives have a fitted effect of over 50% in size
# Marburg entry inh: blocks Marburg virus binding to or entry into cells | Marburg virus pseudotyped entry inhibition, cell reporter | 300,000 compounds, 1.8% hits | Potency, µM (doses to about 37.8 µM), without a hit: at the top dose activity change, negative = inhibition, hits mostly inhibitors; calls by dose curve; tested in HEK293 cells; note: potency is the fitted concentration of half-maximal effect; % is set by controls: 0 for no effect and ±100 for the full control effect
# Pf growth 48h: P. falciparum growth inhibition at 48 hours (one generation) | P. falciparum luciferase growth in erythrocytes, 48 h | Potency, µM (doses to about 28.7 µM), for the others: at the top dose activity change, negative = inhibition, actives largely listed as inhibitors | 310,000 compounds, 5.9% hits; note: potency is the fitted concentration of half-maximal effect; % is set by controls: 0 for no effect and ±100 for the full control effect
#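 Growth was read as firefly luciferase luminescence after a 48 h, 37 C, 5% CO2 exposure of compounds to reporter-bearing P. falciparum cultures (0.1% parasitemia, 2% hematocrit final) in Albumax-supplemented RPMI 1640.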
# CHX counter: counter-screen for Shiga toxin inhibitors: cycloheximide protein synthesis inhibition; cell reporter, cycloheximide protein synthesis inhibition counterscreen; max response, %; 300,000 compounds, 12% hits; AID 2314; in the data active = max response mostly above about 13%, no sharp cut-off; inactive = mostly below about 14%; note: read at 38.3 µM for the half of the compounds with a filed dose; 0% is about no effect
# Pf growth 96h: P. falciparum growth inhibition at 96 hour, primary screen for plastid delayed-death inhibitors. P. falciparum luciferase reporter growth, 96 h. Potency, µM (top dose mostly 28.7 µM), for inactives: at the highest dose activity change, negative = inhibition, hits mostly inhibitors. 320,000 compounds, 6.9% hits; note: potency is the fitted concentration of half-maximal effect; % is set by controls: 0 for no effect and ±100 for the full control effect
#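 P. falciparum expressing integrated firefly luciferase, in erythrocytes at 2% hematocrit, 0.05% parasitemia, incubated with compounds 96 h at 37 C, 5% CO2. Growth inhibition read as loss of luminescence; two-generation exposure targets delayed-death apicoplast inhibitors.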
# Shiga inhibitor: Shiga toxin inhibition | 290,000 compounds, 9.2% hits | AID 2315 | inhibition, % at 38.7 µM | Vero cells, Shiga toxin protein synthesis inhibition reporter; in the data active = inhibition mostly above about 28%, no sharp cut-off; inactive = mostly below about 43%; note: 0% is about no effect
# An asterisk follows results filed as active; i = inactive; ? = inconclusive; · = not tested or not shown; + = active, no number; [ ] = another dose, or the depositor's remark. Unless noted, calls come from the whole dose curve; as a rule, active = well fitted inhibition curve with a large enough effect; inconclusive = small, poorly fitted or top-dose-only effect, or another doubt; inactive = no such curve, though single readings can be large or run the other way.
SMILES,LASV entry inh,Marburg entry inh,Pf growth 48h,CHX counter,Pf growth 96h,Shiga inhibitor
Cc1cc(C)n(-c2ccc(C(=O)Nc3ccc(S(=O)(=O)N(C)C)cc3)cc2)n1,?,?,15µM*,-6,?,-10
O=C(Nc1nnc(-c2ccco2)o1)c1cccc(N2C(=O)CCC2=O)c1,0%,15%[46.1 µM],18%,22,62%,99*
CN(C)/C=C/C(=O)c1nnn(C2CCCCC2)c1NC1CCCCC1,?,?,5.2µM*,9,·,8
CC(Sc1nnc(NCc2ccccc2)s1)C(=O)Nc1ccc2c(c1)C(=O)c1ccccc1C2=O (centres undefined),0%,?,40%,63*,2%,64*
CCOC(=O)c1ccc(CNC(=O)Cn2nnc(-c3ccccc3F)n2)o1,-10%,-6%,?,11,?,-14
Cc1cccc2[nH]c(SCC(=O)N3CCOCC3)nc12,·,·,15%,21,?,109*
CCOC(=O)C(NC(=O)NCc1ccccc1OC)(OCC)C(F)(F)F (centres undefined),-2%,2%,0%,-2,?,-9
CC(=O)Nc1ccc(NC(=O)CCS(=O)(=O)c2ccc3c(c2)oc(=O)n3C)cc1,·,·,17%,-11,9.3µM*,-1
COc1ccc(C[C@H]2CN3C(=NC[C@@H]3Cc3ccccc3)N2CCNC(=O)c2ccc(C)c(Br)c2)cc1,·,·,?,-1,5.2µM*,-10
CCCc1cc(C(=O)N2CCC(N3CCC(C(=O)NC(C)C)CC3)CC2)n(C)n1,26%[46.1 µM],?,-14%,-2,?,-9
COc1cc2c3cc1OCc1c(O)c(OC)cc4c1C(Cc1ccc(cc1)Oc1cc(ccc1O)CC3N(C)CC2)N(C)CC4 (centres undefined),·,·,·,-1,·,-2
CCN1CCN(C(c2ccccc2)c2nnnn2Cc2ccc(OC)cc2)CC1 (centres undefined),·,·,1%,-8,5.2µM*,-13
COc1ccc(CCNC(=O)c2cc3c(=O)n4ccccc4nc3n(C3CCCCC3)c2=N)cc1,·,·,?,-16,4.1µM*,-7
O=C1C(C=Nc2ccccc2O)=C(O)c2ccccc21,?,?,99%,32*,?,51*
Cn1c(=O)n(CC(=O)N2CCC3(CC2)OCCO3)c(=O)c2ccccc21,-5%,-5%,43%,4,1.7µM*,-13
CN(Cc1nc2ccccc2c(=O)[nH]1)CC(O)COCc1ccco1 (centres undefined),16%,13%,-7%,17,6.6µM*,-2
CCCN1CCC(NC(=S)Nc2ccc([N+](=O)[O-])cc2)CC1,·,·,3.7µM*,10*,?,26
COc1ccc(NC(=O)CSc2nnc(-c3ccccc3C)n2C)cc1,25%,-10%,?,-3,16%,-6
O=c1[nH]nc(-c2n[nH]c(=O)o2)o1,2%,1%,·,·,·,·
CC(=O)c1ccc(C(=O)Nc2nnc(-c3ccc(Cl)cc3)o2)cc1,·,·,0%,-6,-22%,-9
COc1ccccc1NC(=O)c1cnc2c(-c3ccccc3)c(C)nn2c1C,2%,7%[46.1 µM],1%,1,44%,-4
CCOC(=O)Cc1csc(NC(=O)/C=C/c2ccco2)n1,·,·,59%,25*,-8%,59*
COc1cc(C2/C(=C(/O)c3ccccc3)C(=O)C(=O)N2c2ccccn2)ccc1O (centres undefined),12%,14%[46.1 µM],18%,-2,40%,-16
O=C(N/N=C/c1cccnc1)c1ccccc1OCc1ccc(Cl)cc1,·,·,?,10,-20%,-6
O=C(CSc1nc2ccc(S(=O)(=O)N3CCOCC3)cc2[nH]1)N1CCOCC1,14%,17%,·,-1,1.9µM*,-24
SMILES,LASV entry inh,Marburg entry inh,Pf growth 48h,CHX counter,Pf growth 96h,Shiga inhibitor
O=C(Nc1ccc(N=Nc2ccccc2)cc1)c1cccc(Cl)c1,-24%[14.3 µM],28%,26%,-1,53%,0
CC1(C)Cc2c(sc(NC(=O)Cc3ccccc3)c2C#N)CO1,-1%,3%[46.1 µM],29%,1,0%,24
O=C(Oc1ccc(-c2ccccc2)cc1)N1CCOCC1,71%[14.3 µM],?,151%,39*,·,109*
CCCCN(CC)C(=O)c1oc2ccc(S(=O)(=O)N3CCCC3)cc2c1C,·,·,?,13,13µM*,-3
Cc1oc(-c2cccs2)nc1CS(=O)CC(=O)NCc1ccc2c(c1)OCO2 (centres undefined),-7%,1%,57%,1,33%,11
CCN(CC)C(C)CN1c2ccccc2Sc2ccccc21 (centres undefined),-2%,?,·,·,·,·
C1=C(c2ccccc2)Nc2ccccc2N=C1c1ccccc1,?,-9%,-11%,14,2%,36*
c1ccc2oc(-c3csc(N4CCOCC4)n3)cc2c1,?,7.9µM*,i,28,348%,30
Cc1ccc(S(=O)(=O)N2CCOCC2)cc1C(=O)Nc1cccc(S(=O)(=O)N2CCCC2)c1,-22%,16%[46.1 µM],?,-3,?,2
Cc1cc(NC(=O)CCN2CCN(CCO)CC2)ccc1Br,?,-4%[46.1 µM],?,0,0%,-6
Clc1ccc(CNc2cc(-c3ccccc3)nc3nncn23)cc1,-1%[46.1 µM],-15%[46.1 µM],·,·,·,·
CCC(C)c1ccccc1NC(=O)C(C)Sc1n[nH]c(N)n1 (centres undefined),·,·,-23%,·,-8%,·
O=S(=O)(NCCc1ccc(Cl)cc1)c1cccc2cccnc12,·,·,-6%,-2,9.3µM*,2
c1ccc(CCCCc2ccccn2)cc1,10%[46.1 µM],?,·,·,·,·
CCOc1c(Cl)cc(CNCC(O)c2ccccc2)cc1OC (centres undefined),·,·,4.1µM*,4,31%,-11
CN(C)CCCNS(=O)(=O)c1ccc(N2CCN(Cc3ccc4c(c3)OCO4)CC2)c([N+](=O)[O-])c1,?,?,12µM*,-5,9.3µM*,-6
Cc1ccccc1S(=O)Cc1ccc(C(=O)NC2CCN(Cc3ccccc3)CC2)o1 (centres undefined),·,·,-9%,-11,?,-9
COc1ccccc1NC(=O)N1CCN(CCc2ccccc2)CC1,17%[46.1 µM],0%[46.1 µM],4.1µM*,1,-4%,3
O=C(Nc1cc(Cl)ccc1-n1cncn1)c1cc(F)c(F)c(F)c1F,-6%,-11%,-15%,·,-7%,·
CCC(CC)NC(=O)c1cc([N+](=O)[O-])ccc1N1CCOCC1,3%,?,17%,-1,35%,-22
CN(C)CCCn1c(SCC(=O)Nc2nc(-c3cccc(Br)c3)cs2)nc2ccccc2c1=O,?,11µM*,?,-3,?,2
CCOC(=O)c1c(/N=C/N(C)C)sc(/C=N/Nc2ccccc2)c1-c1ccccc1Cl,?,?,6.6µM*,-1,?,5
COC(=O)CCC(=O)N1CCOCCOCCN(C(=O)CCC(=O)OC)CCOCCOCC1,7%,7%,-27%,-2,-2%,12
COc1cc2c(cc1OC)C1=NC(=O)CN1C(SCc1ccccc1)=N2,-17%,?,10µM*,-3,·,1
